Reference: the supplement of paper PMC10849652
Targets with a hit are over-represented here; the source holds about 8,800 in all. About 0.5% of all pairs of compound and target were hits.

How the values were obtained:
Experiment in all cases: log2 fold change, soluble protein after heating vs DMSO (PISA); higher = thermal stabilisation; K562 lysate, 10 uM; active = over 0.2 and 3.5 SD of the protein, either way, in both replicates (recomputed)
[1] = compound: C#Cc1cccc(Nc2ncnc3cc(OCCOC)c(OCCOC)cc23)c1 [erlotinib]
How it was run: (§1)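 Soluble protein was defined as the supernatant remaining after 21,000xg for 90 min, following pooling of heated aliquots and adjustment to 0.5% NP-40 at 4°C. Before that, crude K562 extract at 1 mg/mL protein in PBS pH 7.4 with 1 mM MgCl2 was treated with 10 μM compound for 30 min and heated for 3 min across 48°C-58°C. Quantification used TMTpro 16plex LC-MS/MS with channel sums equalised, and values are log-two fold changes in thermal stability relative to solvent controls from duplicates.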

[2] = compound: C/C(=N\NC(=O)C1=CC(=CC=C1)S(=O)(=O)N2CCOCC2)/C3=C(C=CC(=C3)Cl)O
How it was run: as §1

[3] = compound: C1=CC(=CC=C1C2=NC3=C(N2)C=C(C=C3)C(=O)N)OC4=CC=C(C=C4)Cl
How it was run: as §1

[4] = compound: C1=CC2=C(C=CC(=C2)/C=C\3/C(=O)NC(=NCC4=CC=CS4)S3)N=C1
How it was run: as §1

[5] = compound: C1=CC2=NC=CN=C2C=C1/C=C/3\C(=O)NC(=O)S3
How it was run: as §1

[6] = compound: C1=CC=C(C=C1)C2=NC(=C(N2)C3=CC=NC=C3)C4=CC(=C(C=C4)Cl)O
How it was run: as §1

[7] = compound: C1=CC=C2C(=C1)C3=NNC4=CC=CC(=C43)C2=O
How it was run: as §1

[8] = compound: C1CCN(C1)C(=O)NC2=CC=CC(=C2)NC3=NC=C(C(=N3)NCCC4=CN=CN4)Br
How it was run: as §1

[9] = compound: C1CN(CCC1(CC2=CC=C(C=C2)Cl)N)C3=NC=NC4=C3C=CN4
How it was run: as §1

[10] = compound: C1COCCN1CCN2C3=CC=CC=C3N=C2NC(=O)C4=CC(=CC=C4)[N+](=O)[O-] [IRAK-1-4 Inhibitor I]
How it was run: as §1

[11] = compound: C=CC(=O)N1CCC[C@@H](n2nc(-c3ccc(Oc4ccccc4)cc3)c3c(N)ncnc32)C1 [ibrutinib]
How it was run: as §1

[12] = compound: CC(=O)c1cnc2ccc(-c3cc(Cl)c(O)c(Cl)c3)nc2c1N[C@H]1CC[C@H](CN(C)C)CC1
How it was run: as §1

[13] = compound: CC(C)(C)Cn1c(N)nc2ccc(-c3[nH]c(C(C)(C)C)nc3-c3ccc(F)cc3)nc21 [ralimetinib]
How it was run: as §1

[14] = compound: CC(C)(O)CC(=O)NCCn1ccc2ncnc(Nc3ccc(Oc4cccc(C(F)(F)F)c4)c(Cl)c3)c21
How it was run: as §1

[15] = compound: CC(C)C1=C2N=C(C=C(N2N=C1)NCC3=CC=CC=C3)NCCCCCCN
How it was run: as §1

[16] = compound: CC1=C(C(CC(=O)N1)C2=CC=C(C=C2)C(F)(F)F)C(=O)NC3=C(C=C4C(=C3)C=NN4)F
How it was run: as §1

[17] = compound: CC1=C(C2=C(C=C1)C(=O)C3=CC=CC=C3N2CCCN)C
How it was run: as §1

[18] = compound: CC1=C(C=C(C=C1)NC(=O)C2=CC(=CC=C2)C(C)(C)C#N)NC3=CC4=C(C=C3)N=CN(C4=O)C
How it was run: as §1

[19] = compound: CC1=C(C=C(C=C1)NC(=O)C2=CC(=CC=C2)N(C)C)NC(=O)C3=CC=C(C=C3)O
How it was run: as §1

[20] = compound: CC1=CC=C(C=C1)SC2=C3C=C(SC3=CN=C2)C(=O)N
How it was run: as §1

Measured: log2 fold change

ZNF451 (UniProt Q9Y4E5)
Chain of UniProt Q9Y4E5 (Q9Y4E5 whole entry, looked up): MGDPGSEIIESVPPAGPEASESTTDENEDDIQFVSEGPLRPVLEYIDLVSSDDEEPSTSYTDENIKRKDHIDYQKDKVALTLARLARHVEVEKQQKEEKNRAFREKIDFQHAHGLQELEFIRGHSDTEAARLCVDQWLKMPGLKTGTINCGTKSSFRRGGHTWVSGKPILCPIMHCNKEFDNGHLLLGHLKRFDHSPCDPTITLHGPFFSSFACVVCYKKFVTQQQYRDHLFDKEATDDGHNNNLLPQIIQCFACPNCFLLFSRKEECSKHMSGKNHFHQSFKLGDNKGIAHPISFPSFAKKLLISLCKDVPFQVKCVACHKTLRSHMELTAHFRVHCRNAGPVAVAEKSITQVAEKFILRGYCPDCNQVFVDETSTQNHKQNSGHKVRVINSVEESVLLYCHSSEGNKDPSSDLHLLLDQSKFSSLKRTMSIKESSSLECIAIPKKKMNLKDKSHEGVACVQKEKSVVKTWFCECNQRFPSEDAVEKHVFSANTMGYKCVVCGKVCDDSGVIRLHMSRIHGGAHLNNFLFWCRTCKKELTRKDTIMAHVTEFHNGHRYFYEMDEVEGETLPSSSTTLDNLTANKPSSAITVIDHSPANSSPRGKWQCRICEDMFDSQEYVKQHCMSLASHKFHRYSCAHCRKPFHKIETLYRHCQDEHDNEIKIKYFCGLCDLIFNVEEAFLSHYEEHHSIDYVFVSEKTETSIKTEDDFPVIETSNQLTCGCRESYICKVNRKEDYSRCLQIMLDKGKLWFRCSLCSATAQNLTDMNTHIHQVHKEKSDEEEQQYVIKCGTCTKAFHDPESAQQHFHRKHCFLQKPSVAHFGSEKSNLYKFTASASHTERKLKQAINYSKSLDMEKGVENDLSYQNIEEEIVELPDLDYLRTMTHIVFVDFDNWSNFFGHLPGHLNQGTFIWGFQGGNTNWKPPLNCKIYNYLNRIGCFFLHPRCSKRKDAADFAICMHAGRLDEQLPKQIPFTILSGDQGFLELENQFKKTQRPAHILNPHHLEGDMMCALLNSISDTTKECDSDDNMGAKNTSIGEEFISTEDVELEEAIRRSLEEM
inactive: [1] 0.036 | [2] -0.064 | [3] -0.007 | [4] -0.002 | [5] -0.032 | [6] 0.002 | [7] -0.014 | [8] -0.096 | [9] 0.026 | [10] -0.009 | [11] 0.004 | [12] 0.019 | [13] 0.02 | [14] 0.007 | [15] -0.011 | [16] 0.033 | [17] -0.003 | [18] -0.012 | [19] 0.019 | [20] 0.055

VRK1 (UniProt Q99986)
Chain of UniProt Q99986 (Q99986 whole entry, looked up): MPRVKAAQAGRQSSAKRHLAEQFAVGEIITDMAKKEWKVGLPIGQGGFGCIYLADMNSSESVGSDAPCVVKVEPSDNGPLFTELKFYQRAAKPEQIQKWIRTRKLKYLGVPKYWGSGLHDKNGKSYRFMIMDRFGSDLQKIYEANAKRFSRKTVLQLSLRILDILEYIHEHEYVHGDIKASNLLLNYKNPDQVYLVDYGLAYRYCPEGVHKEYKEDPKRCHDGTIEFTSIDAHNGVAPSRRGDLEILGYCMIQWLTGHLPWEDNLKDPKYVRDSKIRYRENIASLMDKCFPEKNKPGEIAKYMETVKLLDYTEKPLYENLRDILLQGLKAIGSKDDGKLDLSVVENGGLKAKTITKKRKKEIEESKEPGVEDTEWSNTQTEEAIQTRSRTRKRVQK
inactive: [1] 0.009 | [2] -0.05 | [3] 0.002 | [4] 0.049 | [5] 0.015 | [6] 0.024 | [7] -0.02 | [8] 0 | [9] 0.02 | [10] -0.02 | [11] 0.008 | [12] 0.035 | [13] 0.122 | [14] 0.005 | [15] -0.008 | [16] -0.013 | [17] 0.007 | [18] -0.015 | [19] 0.018 | [20] 0.003

ZMYM4 (UniProt Q5VZL5)
Chain of UniProt Q5VZL5 (Q5VZL5 whole entry, looked up): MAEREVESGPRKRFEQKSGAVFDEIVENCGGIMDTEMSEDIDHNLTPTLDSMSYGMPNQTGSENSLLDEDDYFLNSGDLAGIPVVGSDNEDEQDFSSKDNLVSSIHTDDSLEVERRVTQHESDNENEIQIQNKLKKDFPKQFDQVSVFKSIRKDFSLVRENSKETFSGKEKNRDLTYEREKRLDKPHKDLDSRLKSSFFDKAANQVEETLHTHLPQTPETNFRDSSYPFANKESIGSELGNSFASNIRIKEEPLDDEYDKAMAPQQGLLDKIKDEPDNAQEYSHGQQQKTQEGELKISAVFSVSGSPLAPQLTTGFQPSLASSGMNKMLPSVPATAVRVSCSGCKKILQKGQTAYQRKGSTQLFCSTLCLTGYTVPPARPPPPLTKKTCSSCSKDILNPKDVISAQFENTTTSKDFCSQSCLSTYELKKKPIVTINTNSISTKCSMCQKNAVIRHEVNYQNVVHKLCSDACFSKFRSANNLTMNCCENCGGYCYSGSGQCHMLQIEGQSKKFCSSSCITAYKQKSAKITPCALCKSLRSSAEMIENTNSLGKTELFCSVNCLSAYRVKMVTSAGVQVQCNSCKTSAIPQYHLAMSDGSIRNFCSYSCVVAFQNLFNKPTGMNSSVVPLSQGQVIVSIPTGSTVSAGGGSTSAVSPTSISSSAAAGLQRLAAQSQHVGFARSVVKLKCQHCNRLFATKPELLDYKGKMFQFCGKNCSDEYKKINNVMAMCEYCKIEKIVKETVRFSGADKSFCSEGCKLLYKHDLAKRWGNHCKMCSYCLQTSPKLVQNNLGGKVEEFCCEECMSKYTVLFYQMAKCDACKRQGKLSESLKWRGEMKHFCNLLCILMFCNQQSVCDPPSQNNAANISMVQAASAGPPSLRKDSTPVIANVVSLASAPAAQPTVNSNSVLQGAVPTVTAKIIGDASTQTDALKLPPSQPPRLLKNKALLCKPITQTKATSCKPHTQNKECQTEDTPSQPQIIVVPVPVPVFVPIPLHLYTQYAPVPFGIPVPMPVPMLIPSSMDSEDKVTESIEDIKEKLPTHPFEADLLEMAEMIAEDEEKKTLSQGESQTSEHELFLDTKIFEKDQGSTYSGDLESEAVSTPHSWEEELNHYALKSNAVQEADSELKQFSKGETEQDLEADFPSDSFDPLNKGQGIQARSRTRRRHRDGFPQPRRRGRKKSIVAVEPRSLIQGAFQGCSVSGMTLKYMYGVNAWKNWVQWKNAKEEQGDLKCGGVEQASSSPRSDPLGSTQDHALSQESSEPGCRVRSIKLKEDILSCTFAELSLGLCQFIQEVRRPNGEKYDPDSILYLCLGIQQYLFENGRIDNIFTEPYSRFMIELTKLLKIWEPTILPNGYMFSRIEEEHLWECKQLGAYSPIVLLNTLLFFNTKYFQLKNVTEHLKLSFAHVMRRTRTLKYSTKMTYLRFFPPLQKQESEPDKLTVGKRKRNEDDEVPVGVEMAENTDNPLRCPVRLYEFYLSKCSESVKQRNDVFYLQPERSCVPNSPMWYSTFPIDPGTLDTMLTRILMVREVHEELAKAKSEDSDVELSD
inactive: [1] -0.023 | [2] -0.068 | [3] 0.027 | [4] 0.073 | [5] -0.099 | [6] 0.042 | [7] -0.088 | [8] -0.09 | [9] 0.015 | [10] 0.005 | [11] -0.079 | [12] -0.004 | [13] 0.055 | [14] -0.025 | [15] 0.051 | [16] 0.026 | [17] -0.089 | [18] -0.011 | [19] -0.012 | [20] -0.001

VANGL1 (UniProt Q8TAA9)
Chain of UniProt Q8TAA9 (Q8TAA9 whole entry, looked up): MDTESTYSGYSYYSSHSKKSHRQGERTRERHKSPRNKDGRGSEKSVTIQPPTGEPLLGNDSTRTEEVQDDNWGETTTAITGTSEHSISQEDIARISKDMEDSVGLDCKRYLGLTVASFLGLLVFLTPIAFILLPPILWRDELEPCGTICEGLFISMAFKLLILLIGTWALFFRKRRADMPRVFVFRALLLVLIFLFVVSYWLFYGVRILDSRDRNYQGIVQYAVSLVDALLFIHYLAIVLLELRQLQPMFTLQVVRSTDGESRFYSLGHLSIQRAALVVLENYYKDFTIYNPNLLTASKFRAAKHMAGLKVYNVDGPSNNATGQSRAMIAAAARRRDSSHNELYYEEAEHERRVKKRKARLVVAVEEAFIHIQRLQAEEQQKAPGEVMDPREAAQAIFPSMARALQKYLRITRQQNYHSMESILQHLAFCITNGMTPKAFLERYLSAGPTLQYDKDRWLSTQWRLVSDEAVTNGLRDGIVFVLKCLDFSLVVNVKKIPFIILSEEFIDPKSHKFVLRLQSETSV
inactive: [1] 0 | [2] -0.043 | [3] -0.088 | [4] 0.022 | [5] -0.149 | [6] -0.377 | [7] -0.01 | [8] -0.072 | [9] 0.004 | [10] 0.182 | [11] 0.08 | [12] -0.041 | [14] 0.183 | [15] 0.037 | [16] 0.007 | [17] -0.109 | [18] -0.062 | [19] -0.066 | [20] 0.007
active: [13] -0.317

YTHDC2 (UniProt Q9H6S0)
inactive: [1] -0.008 | [2] 0.065 | [3] 0.012 | [4] 0.027 | [5] 0.02 | [6] -0.001 | [7] 0.074 | [8] -0.019 | [9] 0.029 | [10] 0.002 | [11] 0.003 | [12] 0.009 | [13] 0.061 | [14] 0.021 | [15] 0.013 | [16] 0.003 | [17] -0.023 | [18] -0.003 | [19] 0.019 | [20] -0.018

XPO6 (UniProt Q96QU8)
Chain of UniProt Q96QU8 (Q96QU8 whole entry, looked up): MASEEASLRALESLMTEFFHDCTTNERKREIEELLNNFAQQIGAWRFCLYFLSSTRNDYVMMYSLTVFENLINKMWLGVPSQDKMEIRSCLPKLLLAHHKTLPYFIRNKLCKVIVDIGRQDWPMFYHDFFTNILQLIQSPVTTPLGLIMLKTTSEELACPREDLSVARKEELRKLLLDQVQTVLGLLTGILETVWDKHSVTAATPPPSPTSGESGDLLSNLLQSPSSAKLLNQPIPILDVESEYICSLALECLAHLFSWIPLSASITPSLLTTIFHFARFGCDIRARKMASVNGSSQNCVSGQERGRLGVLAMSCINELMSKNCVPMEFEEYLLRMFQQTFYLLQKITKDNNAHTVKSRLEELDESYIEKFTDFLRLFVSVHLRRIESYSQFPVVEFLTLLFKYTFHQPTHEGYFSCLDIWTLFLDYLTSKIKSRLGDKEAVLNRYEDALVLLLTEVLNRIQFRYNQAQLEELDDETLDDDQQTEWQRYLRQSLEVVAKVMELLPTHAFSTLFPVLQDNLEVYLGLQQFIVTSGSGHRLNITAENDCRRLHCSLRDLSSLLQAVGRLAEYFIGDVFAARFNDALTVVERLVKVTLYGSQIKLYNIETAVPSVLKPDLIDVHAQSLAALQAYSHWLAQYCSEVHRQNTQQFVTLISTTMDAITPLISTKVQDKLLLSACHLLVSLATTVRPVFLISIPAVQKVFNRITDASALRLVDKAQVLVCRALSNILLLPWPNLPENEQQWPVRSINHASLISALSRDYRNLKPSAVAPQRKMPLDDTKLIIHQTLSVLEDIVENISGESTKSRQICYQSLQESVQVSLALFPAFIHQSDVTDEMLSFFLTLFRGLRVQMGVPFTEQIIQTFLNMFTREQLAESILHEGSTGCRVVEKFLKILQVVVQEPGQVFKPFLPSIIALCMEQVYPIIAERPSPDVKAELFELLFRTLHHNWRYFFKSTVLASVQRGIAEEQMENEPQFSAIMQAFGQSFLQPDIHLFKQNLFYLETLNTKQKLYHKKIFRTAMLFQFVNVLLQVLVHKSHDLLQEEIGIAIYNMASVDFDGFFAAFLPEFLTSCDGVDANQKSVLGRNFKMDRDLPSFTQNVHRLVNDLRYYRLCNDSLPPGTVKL
inactive: [1] 0.091 | [2] -0.024 | [3] -0.028 | [4] 0.031 | [5] -0.012 | [6] -0.003 | [7] -0.072 | [8] -0.007 | [9] -0.028 | [10] 0.003 | [11] -0.013 | [12] 0.018 | [13] 0.006 | [14] -0.006 | [15] -0.033 | [16] -0.003 | [17] -0.024 | [18] 0.028 | [19] 0.062 | [20] -0.006

ZC2HC1A (UniProt Q96GY0)
Chain of UniProt Q96GY0 (Q96GY0 whole entry, looked up): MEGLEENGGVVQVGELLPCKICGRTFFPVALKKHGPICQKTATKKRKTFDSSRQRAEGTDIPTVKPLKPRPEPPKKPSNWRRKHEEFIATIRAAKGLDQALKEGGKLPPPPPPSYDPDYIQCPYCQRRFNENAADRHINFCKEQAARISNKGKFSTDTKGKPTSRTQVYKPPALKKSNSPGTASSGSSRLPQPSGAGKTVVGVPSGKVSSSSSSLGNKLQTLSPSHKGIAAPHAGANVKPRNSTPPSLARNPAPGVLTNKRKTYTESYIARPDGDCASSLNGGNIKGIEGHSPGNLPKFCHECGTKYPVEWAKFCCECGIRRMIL
inactive: [1] 0 | [2] -0.134 | [3] 0.058 | [4] 0.18 | [5] 0.073 | [6] -0.043 | [7] -0.1 | [8] -0.054 | [9] 0.009 | [10] -0.012 | [11] -0.029 | [12] -0.006 | [13] 0.037 | [14] -0.056 | [15] -0.038 | [16] -0.016 | [17] -0.076 | [18] 0.045 | [19] -0.003 | [20] 0.006

ZMYM1 (UniProt Q5SVZ6)
inactive: [1] -0.041 | [2] -0.027 | [3] -0.002 | [4] 0.021 | [5] 0.007 | [6] -0.036 | [7] 0.041 | [8] 0.043 | [9] 0.025 | [10] -0.008 | [11] -0.04 | [12] 0.012 | [13] 0.02 | [14] 0.016 | [15] -0.022 | [16] -0.049 | [17] -0.008 | [18] 0.001 | [19] -0.007 | [20] -0.011
